Measured values as given in PubChem BioAssay.
Activity calls are given as the source filed them. Unless noted, the rule behind the calls is not given here.

How the values were obtained:
[1] = blood-stage malaria parasite viability loss – strain 3D7, DAPI fluorescence, 100 nL, primary screen (AID 1184);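 note: parasites grown inside human red blood cells in medium with human serum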; conditions: P. falciparum 3D7 growth, 3 d, higher = more signal
[2] = target: Homeobox protein Hox-A13 (Mus musculus) (UniProt Q62424); experiment: disruptors of Hoxa13 oligonucleotide interaction – biochemical, fluorescence polarization, labeled oligonucleotide, primary screen (AID 1185); conditions: Hoxa13:DNA binding, 15 min, higher = more signal, called active from +8 up or from −8 down
[3] = blockers of DNA damage checkpoint Chk1 activation – imaging, HeLa, hydroxyurea, phospho-Chk1 antibody, percent positive cells, primary screen (AID 1186); conditions: hydroxyurea-induced phospho-Chk1 immunofluorescence imaging, higher = more signal
[4] = blockers of DNA damage checkpoint Chk1 activation – imaging, HeLa, hydroxyurea, phospho-Chk1 nuclear intensity, primary screen (AID 1187); conditions: hydroxyurea-induced phospho-Chk1 immunofluorescence imaging, higher = more signal; note: test concentration not given here

Chain of Homeobox protein Hox-A13 (Mus musculus) (Q62424 whole entry, looked up): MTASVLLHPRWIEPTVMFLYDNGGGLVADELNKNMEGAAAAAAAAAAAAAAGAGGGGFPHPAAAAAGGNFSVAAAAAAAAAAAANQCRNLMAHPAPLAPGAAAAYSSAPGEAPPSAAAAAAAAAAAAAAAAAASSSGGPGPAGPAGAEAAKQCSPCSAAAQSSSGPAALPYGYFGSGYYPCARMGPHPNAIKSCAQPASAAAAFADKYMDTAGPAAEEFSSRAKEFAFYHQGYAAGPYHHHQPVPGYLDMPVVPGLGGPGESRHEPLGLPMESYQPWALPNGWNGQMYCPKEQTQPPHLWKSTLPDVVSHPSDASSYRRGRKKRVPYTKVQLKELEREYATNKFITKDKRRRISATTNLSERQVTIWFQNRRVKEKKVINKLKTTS

| Structure (SMILES) | z-score [1] | z-score [2] | z-score [3] | z-score [4] |
| --- | --- | --- | --- | --- |
| CO[C@H]1O[C@H](CO)[C@@H](OC(=O)Nc2ccccc2)[C@H](OC(=O)Nc2ccccc2-c2ccccc2)[C@H]1OC(=O)Nc1ccccc1-c1ccccc1 | -1.81 | -3.12 (inactive) | -0.796 (inactive) | -0.793 (inactive) |
| C=CCN1C(=O)[C@@]2(O[C@@H](CCO)[C@H]([Si](C)(C)c3ccc(OC)cc3)[C@H]2C)c2cc(N3C(=O)c4cccc5cccc3c45)ccc21 | -2.57 | -2.8 (inactive) | -1.22 (inactive) | -0.751 (inactive) |
| CCCNC(=O)[C@@H]1c2ccccc2C(=O)N(Cc2cc(C(F)(F)F)cc(C(F)(F)F)c2)[C@H]1c1ccc(CO)cc1 | -1.64 | -1.94 (inactive) | -0.319 (inactive) | 0.0789 (inactive) |
| C[C@@H](OCc1ccccc1)C1NC(=O)[C@@]23C(=O)N[C@@H](Cc4ccccc4)C2[C@H](C)[C@@]2(C)O[C@H]2C3/C=C/C/C=C\CNC(=O)[C@@H]2CCCN2C1=O (stereo partly drawn) | -2.58 | -7.05 (inactive) | 0.0938 (inactive) | 0.427 (inactive) |
| C=CCC1(CC=C)C[C@H]2CO[C@H](c3ccc(OC)cc3)N2C1=O | -0.682 | -0.41 (inactive) | -0.063 (inactive) | 0.989 (inactive) |
| CCCNC(=O)[C@@]1(Sc2ccc(C)cc2)CC(=O)N(Cc2cc(C(F)(F)F)cc(C(F)(F)F)c2)[C@@H]1c1ccc(CO)cc1I | -0.975 | -2.86 (inactive) | -0.661 (inactive) | -0.6 (inactive) |
| C#CCOc1ccc(C[C@H]2C(=O)O[C@H](Cc3ccccc3)[C@H](/C=C/C3CC3)N2CC#C)cc1 | -1.13 | -0.167 (inactive) | -0.54 (inactive) | -0.582 (inactive) |
| C#CCN1C(C(=O)OCC)OC[C@H]1c1ccccc1 (stereo partly drawn) | -1.53 | 0.387 (inactive) | -0.285 (inactive) | 0.0032 (inactive) |
| COc1ccc(C(=O)Nc2cccc(CN3C(=O)[C@@]4(O[C@@H](CCO)[C@H]([Si](C)(C)c5ccc(OC)cc5)[C@H]4C)c4ccccc43)c2)cc1 | -2.7 | -2.09 (inactive) | -1.08 (inactive) | -0.215 (inactive) |
| COC(=O)C1=CC(c2ccc(CO)cc2)=CC(c2cccs2)N(C)C=C1C(=O)OC (stereo not drawn) | -1.75 | -6.41 (inactive) | -0.261 (inactive) | -0.22 (inactive) |
| C=CCNC(=O)[C@@H]1[C@H]2C(=O)O[C@H](c3ccccc3)[C@H](c3ccccc3)N2[C@H](c2ccc(O)cc2)[C@@]12C(=O)N(C(=O)OCCOC)c1ccc(C#Cc3ccc(OC)cc3)cc12 | -1.08 | -0.182 (inactive) | 0.148 (inactive) | 0.446 (inactive) |
| COC(=O)c1c2oc(c1C(=O)OC)C(=O)N[C@@H](C(C)C)Cn1nncc1C1(CCCCC1)NC(=O)N[C@H](CO)CC2 | 0.0974 | -1.72 (inactive) | -0.259 (inactive) | 0.158 (inactive) |
| COCCOC(=O)N1C(=O)[C@@]2(c3cc(C#CCNC(N)=O)ccc31)[C@H](c1ccccc1OCCO)N1[C@H](c3ccccc3)[C@H](c3ccccc3)OC(=O)[C@H]1[C@@H]2C(=O)Nc1nc2ccccc2s1 | -1.89 | 1.57 (inactive) | -0.298 (inactive) | -0.154 (inactive) |
| O=C1O[C@H](c2ccccc2)[C@H](c2ccccc2)N2[C@H]1[C@@H](C(=O)NC[C@H](O)c1ccccc1)[C@]1(C(=O)Nc3ccc(C#CC4(O)CCCCCC4)cc31)[C@H]2c1ccc(O)cc1 | 0.097 | -1.84 (inactive) | 0.104 (inactive) | 0.572 (inactive) |
| O=C1N(CCS(=O)(=O)c2ccccc2)Cc2ccccc2[C@@H]2OC(c3ccc(OCCCO)cc3)=N[C@]12Cc1ccccc1 | -2.19 | 2.39 (inactive) | -0.354 (inactive) | 0.111 (inactive) |
| CC(C)N1C(=O)c2ccccc2[C@@H](C(=O)NCc2ccccc2)[C@@H]1c1ccc(CO)cc1 | -0.3 | -0.468 (inactive) | -0.67 (inactive) | -0.869 (inactive) |
| COc1ccc([Si](C)(C)[C@@H]2[C@@H](CCn3cc(CCO)nn3)O[C@]3(C(=O)N(Cc4ccc(N5C(=O)c6cccc7cccc5c67)cc4)c4ccccc43)[C@H]2C)cc1 | -2.41 | -1.56 (inactive) | -1.02 (inactive) | -0.956 (inactive) |
| Cc1ccc(N2C(=O)c3ccccc3[C@](C)(C(=O)NCC(F)(F)F)[C@@H]2c2ccc(CO)cc2)nc1 | -1.36 | -1.16 (inactive) | -0.326 (inactive) | -0.277 (inactive) |
| C=C(COC)C(=O)CC[C@H](OC(=O)c1cccnc1)c1cccc(OCCO)c1 | -1.66 | -3.09 (inactive) | -0.458 (inactive) | -0.203 (inactive) |
| C=CCC(OC(C)=O)[C@@H]1[C@@H](N(Cc2ccc(-c3ccccc3)cc2)C(=O)c2ccc(-c3ccccc3)cc2)c2cc(OCCCO)ccc2N1C(=O)c1ccc(-c2ccccc2)cc1 (stereo partly drawn) | -0.883 | -0.513 (inactive) | -0.293 (inactive) | 0.122 (inactive) |
| CCN(CC)c1ccc(N2CC=CC34O[C@@H]5C=CCOC(=O)[C@@H]5[C@H]3C(=O)N(C(CO)C(C)C)[C@@H]4C2=O)cc1 (stereo partly drawn) | -0.45 | -3.03 (inactive) | -0.623 (inactive) | 0.286 (inactive) |

| Structure (SMILES) | z-score [1] | z-score [2] | z-score [3] | z-score [4] |
| --- | --- | --- | --- | --- |
| [N-]=[N+]=NCc1ccccc1C[C@]1(C(=O)NCc2ccccc2)N=C(c2ccc(OCCCO)cc2)O[C@H]1c1ccccc1 | -2.32 | 1.43 (inactive) | -0.901 (inactive) | -0.877 (inactive) |
| CCCC[C@@H](O)C1=C(C)C[C@H]2C(=O)N(C)C(=O)[C@H]2[C@H]1CO | -1.46 | -3.63 (inactive) | -0.425 (inactive) | -0.185 (inactive) |
| CC(C)(C)OC(=O)CC[C@@]1(C(=O)NCc2ccccc2)N=C(c2ccc(OCCCO)cc2)O[C@@H]1c1ccccc1CN=[N+]=[N-] | -2.72 | -0.088 (inactive) | -0.763 (inactive) | -0.84 (inactive) |
| COCCCNC(=O)[C@@]1(CCS(=O)(=O)c2ccccc2)N=C(c2ccc(OCCCO)cc2)O[C@H]1c1ccccc1CN=[N+]=[N-] | -2.68 | -1.88 (inactive) | -1.07 (inactive) | -1.61 (inactive) |
| C=CC[C@]1(C(=O)N2CCCCC2)COC(c2ccc(OCCCO)cc2)=N1 | -2.13 | -4.15 (inactive) | -0.8 (inactive) | -1.06 (inactive) |
| CC(CO)N1C(=O)[C@@H]2C3C(=O)OCCC/C=C\[C@H]3OC23C=CCN(Cc2ccccc2)C(=O)[C@@H]13 (stereo partly drawn) | -0.518 | -5.46 (inactive) | -0.6 (inactive) | -0.674 (inactive) |
| CC(C)C(=C=CC[C@@H](O)c1ccc(CO)o1)CCO | -0.0113 | -3.45 (inactive) | -0.969 (inactive) | -0.763 (inactive) |
| NCCCCCCNC(=O)[C@@H]1C[C@@H]2C(=O)N[C@@H](Cc3ccccc3)C(=O)N2[C@@H]1c1ccc(O)cc1 | -0.18 | -1.74 (inactive) | 1 (inactive) | 0.982 (inactive) |
| CC(C)(C)OC(=O)CC[C@@]12N=C(c3ccc(OCCCO)cc3)O[C@@H]1c1ccccc1CN(Cc1ccccc1)C2=O | -2.3 | -1.33 (inactive) | -0.543 (inactive) | 0.0228 (inactive) |
| COc1ccc([Si](C)(C)[C@H]2[C@H](CC(=O)N(CCO)Cc3ccccc3)O[C@@]3(C(=O)N(Cc4cccc(N5C(=O)COc6ccccc65)c4)c4ccccc43)[C@@H]2C)cc1 | -2.28 | -1.15 (inactive) | -0.567 (inactive) | 0.722 (inactive) |
| CC1CC/C=C\[C@H]2OC34C=CCN(C(C)C)C(=O)[C@H]3N(C(CO)C(C)C)C(=O)[C@@H]4C2C(=O)O1 (stereo partly drawn) | 0.639 | -4.54 (inactive) | -0.686 (inactive) | -0.549 (inactive) |
| CCCCC(=C=CC[C@H](O)c1cccc(OCCO)c1)CCO | -1.01 | -2.75 (inactive) | -0.0801 (inactive) | -0.401 (inactive) |
| O=C1O[C@@H](c2ccccc2)[C@@H](c2ccccc2)N2[C@@H](c3ccc(OCCO)cc3)[C@]3(C(=O)Nc4ccc(C#CC5(O)CCCCCC5)cc43)[C@@H](C(=O)NC[C@H](O)c3ccccc3)[C@H]12 | -2.21 | -1.22 (inactive) | 0.0477 (inactive) | 0.343 (inactive) |
| CCCCC(=C=CC[C@@H](O)c1ccc(OCCO)cc1)C[C@@H](O)c1cc(Cl)cc(Cl)c1O | -2.87 | -3.4 (inactive) | -0.806 (inactive) | -0.578 (inactive) |
| COc1ccc(C#Cc2ccc3c(c2)[C@]2(C(=O)N3)[C@H](c3ccc(O)cc3)N3[C@H](c4ccccc4)[C@H](c4ccccc4)OC(=O)[C@H]3[C@@H]2C(=O)N2CCN(c3ncccn3)CC2)cc1 | -2.28 | 0.562 (inactive) | 0.396 (inactive) | 0.583 (inactive) |
| COC(=O)C(CC#Cc1ccc2c(c1)[C@]1(C(=O)N2)[C@H](C(N)=O)[C@H]2C(=O)O[C@H](c3ccccc3)[C@H](c3ccccc3)N2[C@@H]1c1ccc(O)cc1)C(=O)OC | -0.91 | -3.34 (inactive) | 0.16 (inactive) | 0.819 (inactive) |
| COCCOC(=O)N1C(=O)[C@@]2(c3cc(C#CC4(O)CCCCCC4)ccc31)[C@H](c1ccccc1OCCO)N1[C@H](c3ccccc3)[C@H](c3ccccc3)OC(=O)[C@H]1[C@@H]2C(=O)Nc1nc2ccccc2s1 | -1.67 | 4.08 (inactive) | -0.201 (inactive) | -0.38 (inactive) |
| CC(C)(C)OC(=O)CC[C@]1(C(=O)NCc2ccccc2)COC(c2ccc(OCCCO)cc2)=N1 | -0.561 | -5.02 (inactive) | 0.0879 (inactive) | 0.166 (inactive) |
| C=CC[C@@H](OC(=O)Nc1ccc(SC)cc1)c1ccc(OCCO)cc1 | 0.246 | -5.9 (inactive) | -0.0622 (inactive) | 0.593 (inactive) |
| CCCCCN1CC=CC23O[C@@H]4/C=C\CCC(C)OC(=O)C4[C@H]2C(=O)N(CCCO)[C@@H]3C1=O (stereo partly drawn) | -0.186 | -3.86 (inactive) | -0.183 (inactive) | 0.0885 (inactive) |
| CCOC(=O)C[C@H]1[C@H](OC(=O)Cc2ccc3c(c2)OCO3)[C@@H](NC(=O)c2ccc3ccccc3c2)c2cc(OCCCO)ccc2N1C(=O)c1ccc2ccccc2n1 | -1.29 | -2.66 (inactive) | -0.926 (inactive) | -0.612 (inactive) |
